# Among all 360,000 compounds or so, about 10,000 (2.8%) were called active. Not shown: some 4% with an inconclusive outcome. The list comes from a sample in which actives are over-represented; it also holds similar structures and randomly drawn compounds. Unmarked numbers belong to inactive results. The call rests on the fitted dose curve; in most records, active means well fitted inhibition curve with a large enough effect; inconclusive means small, poorly fitted or top-dose-only effect; inactive means flat fitted curve, though single readings scatter.
# Target: Serine/threonine-protein kinase PLK1 (Homo sapiens) (UniProt P53350)
# Assay: qHTS for Inhibitors of PLK1-PDB (polo-like kinase 1 - polo-box domain): Primary Screen; further: nearly all actives have a fitted effect of over 65% in size; on max response, negative = inhibition: series mostly up to about 57 µM
# Settings: Plk1 PBD binding of FITC phosphopeptide, fluorescence polarization
# On the % scale 0 is the no-effect control and ±100 the full control effect; potency means the concentration at half of the fitted maximal effect.
# Chain of Serine/threonine-protein kinase PLK1 (Homo sapiens) (P53350 whole entry, looked up, the tested form may be a part): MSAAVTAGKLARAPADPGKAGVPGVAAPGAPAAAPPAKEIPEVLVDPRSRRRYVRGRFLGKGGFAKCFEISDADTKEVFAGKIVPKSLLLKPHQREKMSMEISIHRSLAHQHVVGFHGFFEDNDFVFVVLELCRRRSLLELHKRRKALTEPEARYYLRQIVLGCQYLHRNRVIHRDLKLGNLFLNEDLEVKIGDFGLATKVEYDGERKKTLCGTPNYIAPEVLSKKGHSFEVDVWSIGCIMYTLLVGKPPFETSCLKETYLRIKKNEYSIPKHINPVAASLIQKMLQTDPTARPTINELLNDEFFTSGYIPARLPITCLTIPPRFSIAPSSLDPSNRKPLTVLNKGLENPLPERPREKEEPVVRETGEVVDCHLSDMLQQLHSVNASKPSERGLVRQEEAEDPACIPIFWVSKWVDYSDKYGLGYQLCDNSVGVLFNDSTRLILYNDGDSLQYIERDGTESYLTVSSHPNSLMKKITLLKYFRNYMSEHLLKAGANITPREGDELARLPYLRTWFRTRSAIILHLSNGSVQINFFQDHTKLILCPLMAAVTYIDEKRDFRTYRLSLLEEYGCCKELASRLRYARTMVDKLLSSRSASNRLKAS
Structure (SMILES),"max response, negative = inhibition [%]",Potency
COc1ccc(OCc2ccc(-c3nc4ccccc4c(=O)n3N)o2)cc1,2.15,
O=C(Nc1ccc2c(c1)CCC2)c1cccc(S(=O)(=O)Nc2ccccc2Cl)c1,-7.42,
OCCC#Cc1ccc(N2C(c3ccsc3)=Cc3ccc(F)cc3C2c2c[nH]c3ccccc23)cc1 (stereo not drawn),-1.41,
COc1cccc(-c2cc(NC(C)=O)c3ncc(-c4cccc(C(C)=O)c4)n3c2)c1,-19.9,
CCCNC(=O)C1(C)CCN1C(=O)C1(c2ccccc2)CC1 (stereo not drawn),-4.48,
Fc1ccc(COc2cccc(-c3n[nH]c(=S)o3)c2)cc1,,6.7 µM (active)
Nc1ncnc2c1ncn2[C@@H]1O[C@H](C(=O)N2CCCN(Cc3ccccc3F)CC2)[C@@H](O)[C@H]1O,-0.717,
COC(=O)CNC(=O)c1ccccc1[N+](=O)[O-],-2.66,
CCc1nc2ccc(C(=O)N3CCC(O)(Cc4ccccc4)CC3)cn2c1N(C)C(=O)Cc1ccccc1,-2.01,
CC1(C)Cc2c(sc(NC(=O)C(=O)N3CCOCC3)c2C#N)CO1,,9.47 µM (active)
CC(=O)c1nn(-c2ccccc2)c(=Nc2ccccc2)cc1C,-4.39,
COCOCCn1cc(CN2CCS(=O)(=O)N(Cc3ccc(-c4ccccc4)cc3)C(CC(C)C)C2=O)nn1 (stereo not drawn),-0.127,
CCCCc1c(-c2ccc(Cl)cc2)ncn1CCc1ccccc1OC,5.05,
O=C(CC[C@H]1O[C@@H](n2ccc(=O)[nH]c2=O)[C@H](O)[C@@H]1O)N[C@H](Cc1ccccc1)C(=O)NCCCN1CCCC1=O,-13.5,
C[C@H](CO)N1C[C@H](C)[C@H](CN(C)C(=O)c2ccncc2)OCc2ccccc2-c2c(n(C)c3ccccc23)C1=O,-5.78,
CC(Sc1ccc(S(=O)(=O)N2CCN(C)CC2)cn1)C(=O)NC1CCCC(C)C1C (stereo not drawn),-3.15,
CC1=NN(C(=O)c2ccccc2Br)C(O)(c2cccnc2)C1 (stereo not drawn),-6.62,
CCCC(=O)N1CCc2[nH]c3ccccc3c2C1,,26.7 µM (active)
c1ccc(Cc2ccc(OCCn3ccnc3)cc2)cc1,4.09,
O=C(O)c1ccccc1/C=N/Nc1ccc(S(=O)(=O)Nc2ccc(Cl)cc2)cc1[N+](=O)[O-],-22.4,
O=C(/C=C/[C@H]1O[C@@H](n2ccc(=O)[nH]c2=O)[C@H](O)[C@@H]1O)NCc1ccccn1,0.76,
CCOC(=O)C1(C)CCCN(C(=O)c2ccc(N(C)C)cc2)C1 (stereo not drawn),-5.89,

Structure (SMILES),"max response, negative = inhibition [%]",Potency
COc1cccc(CNc2nc3cc(-c4csc5ccccc45)sc3c(=O)n2C)c1,-2.77,
CCCCN(C(C)=O)c1ccc2c(c1)C1CC2CCN1Cc1ccccc1 (stereo not drawn),-11,
Cn1c(=O)oc2cc(S(=O)(=O)NCCC(=O)NCc3ccccc3Cl)ccc21,,23.8 µM (active)
COc1ccc(N2C(=O)CC(SC(C)C)C2=O)cc1 (stereo not drawn),-4.56,
CCCS(=O)(=O)NC(=O)C1(C)CCN(C(=O)c2sccc2C)C1 (stereo not drawn),-7.96,
NC1=CC(=O)C(=O)c2cccnc21,-7.35,
CCCS(=O)(=O)NC(=O)C1(C)CCCN(C(=O)c2cc(C)on2)C1 (stereo not drawn),-2.32,
CCC(=O)NC(=S)Nc1ccc(NC(=O)c2ccco2)c(Cl)c1,,29.9 µM (active)
O=C(NC1CCN(C(=S)NCc2ccco2)CC1)c1ccc(F)cc1,,23.8 µM (active)
O=C(Cn1nc(CNc2ccc(Cl)cc2)[n+]2c1CCCCC2)c1ccc(Cl)cc1,,21.2 µM (active)
CN(C)C(=O)c1cccc(-c2cnc3c(NC=O)cc(-c4ccc(C(=O)N5CCOCC5)cc4)cn23)c1,-14.7,
O=c1[nH]c2ccccc2n1C1CCN(CCOc2ccccc2)CC1,0.342,
COc1cc(/C=C/C(=O)OCC(=O)N2CCOCC2)ccc1OCC#N,,26.7 µM (active)
COc1ccc(NC(=O)CSc2nnnn2-c2cccc(OC)c2)cc1,5.21,
O=C(Nc1ccc(Cl)cc1)C1Cc2c(-c3ccc4c(c3)OCO4)ccnc2O1 (stereo not drawn),-2.05,
Nc1nnn(CC(=O)N/N=C/c2ccc(O)cc2)n1,-3.01,
COc1ccc(N2C(=O)CNC2=S)cc1,0.339,
CC(C)(C)NC(=O)C(CCc1ccccc1)n1c(=O)c(-c2ccccc2)nc2ccccc21 (stereo not drawn),-22.7,
CC1Cc2[nH][nH]c(=O)c2C(C2CCCC2)O1 (stereo not drawn),-5.58,
CCC(Oc1ccccc1)C(=O)OCC(=O)Nc1c(C)nn(-c2ccccc2)c1C (stereo not drawn),-0.819,
COc1ccc2cc(C3=CC(=O)C[C@H](c4ccc5c(c4)OCO5)C3)ccc2c1,4.54,
